According to PubChem BioAssay:
The source made the active and inactive calls. How the calls were made is not given here.

System: Aerobactin synthetase IucA (Klebsiella pneumoniae hvKP1)
Assay: IucA enzyme inhibition, primary screen, biochemical, Spectrum library (AID 1346200);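 further: 100% = wells without compound and 0% = wells lacking enzyme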
Settings: malachite green pyrophosphate, A620, at 8 µM, active compounds read low

| Compound | activity remaining |
| --- | --- |
| COc1c(C)c2c(c(O)c1C/C=C(\C)CCC(=O)O)C(=O)OC2 | 98.9% (inactive) |
| COc1ccc(C(=O)c2ccccc2)c(O)c1 | 116% (inactive) |
| CN1C2CC(OC(=O)[C@H](CO)c3ccccc3)C[C@H]1[C@H]1OC21 (some centres undefined) | 109% (inactive) |
| CC1CCC2(OC1)OC1CC3C4CC[C@H]5C[C@@H](O)CC[C@]5(C)C4CC(=O)[C@]3(C)C1C2C (some centres undefined) | 94.1% (inactive) |
| COC1CC2CCC(C)C(O)(O2)C(=O)C(=O)N2CCCCC2C(=O)OC(C(C)CC2CCC(O)C(OC)C2)CC(=O)C(C)/C=C(\C)C(O)C(OC)C(=O)C(C)CC(C)/C=C/C=C/C=C/1C (centres undefined) | 107% (inactive) |
| O=C(/C=C/c1ccccc1)c1ccc(O)cc1 | 95.4% (inactive) |
| Cc1noc(NS(=O)(=O)c2ccc(N)cc2)c1C | 117% (inactive) |
| C[C@@H]1CC2C3CCC4=CC(=O)C=C[C@]4(C)[C@@]3(F)[C@@H](O)C[C@]2(C)[C@@]1(O)C(=O)COP(=O)(O)O (some centres undefined) | 114% (inactive) |
| O=C(CCCN1CCN(c2ccccn2)CC1)c1ccc(F)cc1 | 124% (inactive) |
| CCCc1nc(C(C)(C)O)c(C(=O)OCc2oc(=O)oc2C)n1Cc1ccc(-c2ccccc2-c2nn[nH]n2)cc1 | 121% (inactive) |
| CC(=O)OCC(=O)[C@@]1(O)CCC2C3C[C@H](C)C4=CC(=O)C=CC4(C)C3[C@@H](O)CC21C (some centres undefined) | 93.6% (inactive) |
| CC(=O)O[C@H]1C[C@@]2(C)[C@@H](C[C@@H](O)C3[C@]2(C)CC[C@H]2[C@H](C)[C@H](O)CC[C@]32C)/C1=C(/CCC=C(C)C)C(=O)O (some centres undefined) | 110% (inactive) |
| C[C@@H]1OC(O[C@H]2[C@H](OC(=O)[C@]34CCC(C)(C)CC3C3=CCC5[C@@]6(C)CC[C@H](OC7O[C@@H](C)[C@H](O[C@@H]8OC[C@@H](O)[C@H](O)[C@H]8O)[C@@H](O)[C@H]7O)C(C)(C)C6CC[C@@]5(C)[C@]3(C)CC4O)OC[C@H](O)[C@H]2O)[C@H](O)[C@H](O)[C@H]1O[C@@H]1O[C@H](CO)[C@@H](O)[C@H](O)[C@H]1O (some centres undefined) | 99.8% (inactive) |
| COc1cc2ccc(=O)oc2cc1O | 110% (inactive) |
| COc1cc(/C=C/C(=O)O)cc(OC)c1OC | 111% (inactive) |
| C[C@]12CCc3occc3C1CC[C@@]13C[C@@H](CCC12)[C@@](O)(CO)C3 (some centres undefined) | 93.4% (inactive) |
| C[C@H](CC(=O)C(O)C(C)(C)O)[C@H]1C(=O)C[C@@]2(C)C3=CCC4C(C)(C)[C@@H](O[C@@H]5OC[C@@H](O)[C@H](O)[C@H]5O)CC[C@@]45C[C@@]35[C@@H](O)C[C@]12C (some centres undefined) | 109% (inactive) |
| NC[C@H]1O[C@H](O[C@H]2[C@H](O)[C@@H](O[C@H]3O[C@H](CO)[C@@H](O)[C@H](N)[C@H]3O)[C@H](N)C[C@@H]2N)[C@H](N)C[C@@H]1O | 97% (inactive) |
| COc1ccc(CCN(C)CCCC(C#N)(c2ccc(OC)c(OC)c2)C(C)C)cc1OC (centres undefined) | 97.5% (inactive) |
| CC(C(=O)O)c1ccc(-c2ccccc2)c(F)c1 (centres undefined) | 104% (inactive) |

| Compound | activity remaining |
| --- | --- |
| NC(=O)c1cccnc1 | 109% (inactive) |
| CC(=O)NS(=O)(=O)c1ccc(N)cc1 | 126% (inactive) |
| Cc1ccnc(NS(=O)(=O)c2ccc(N)cc2)n1 | 122% (inactive) |
| CN1C2CCC1CC(OC(=O)C(CO)c1ccccc1)C2 (centres undefined) | 108% (inactive) |
| Oc1cc(O)c2c(c1)O[C@H](c1ccc(O)c(O)c1)[C@H](O)C2 | 99.8% (inactive) |
| CCCCOc1ccc(C(=O)CCN2CCCCC2)cc1 | 96.6% (inactive) |
| NC[C@@H]1O[C@H](O[C@@H]2[C@@H](CO)OC(O[C@@H]3[C@@H](O)[C@H](N)C[C@H](N)[C@H]3O[C@H]3O[C@H](CO)[C@@H](O)[C@H](O)[C@H]3N)[C@@H]2O)[C@H](N)[C@@H](O)[C@@H]1O (some centres undefined) | 97.1% (inactive) |
| C[C@]12C=CC(=O)C=C1CCC1C2C(=O)C[C@@]2(C)C1CC[C@]2(O)C(=O)CO (some centres undefined) | 101% (inactive) |
| Cc1onc(-c2ccccc2)c1-c1ccc(S(N)(=O)=O)cc1 | 103% (inactive) |
| OC(Cn1cncn1)(Cn1cncn1)c1ccc(F)cc1F | 105% (inactive) |
| Cc1ccc(C(=O)c2ccc(CC(=O)O)n2C)cc1 | 120% (inactive) |
| CC(=O)O[C@H]1C[C@@H](OC(C)=O)C(C)(C)C2CC(=O)[C@]3(C)C(CC[C@@]4(C)[C@H](C(=O)O)OC(=O)C5OC543)[C@]21C (some centres undefined) | 122% (inactive) |
| COc1c2occc2cc2ccc(=O)oc12 | 124% (inactive) |
| CCCCCCCCCCCCCCCCOP(=O)([O-])OCC[N+](C)(C)C | 128% (inactive) |
| CC1(O)CC2C(CC1O)C2(C)C (centres undefined) | 125% (inactive) |
| CO/N=C(/C(=O)N[C@@H]1C(=O)N2C(C(=O)O)=C(CSc3nc(=O)c(O)nn3C)CS[C@H]12)c1csc(N)n1 | 110% (inactive) |
| O=C(O)c1cccnc1 | 120% (inactive) |
| C[C@H]1CC2C([C@@H](O)C[C@@]3(C)C2CC[C@]3(O)C(=O)CO)[C@@]2(C)C=CC(=O)C=C12 (some centres undefined) | 115% (inactive) |
| C=C1CCC2[C@](C)(CO)[C@H](O)CC[C@@]2(C)[C@@H]1C/C=C1/C(=O)OC[C@H]1O (some centres undefined) | 108% (inactive) |
